Source: PubChem BioAssay
Values without a mark were called inactive. How the calls were made is not given here.

Target: Pantothenate synthetase (Mycobacterium tuberculosis (strain ATCC 25618 / H37Rv)) (UniProt P9WIL5)
Test: Recombinant Mtb pantothenate synthetase (PanC) inhibitors, coupled enzyme, confirmatory (AID 375);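 further: 0% = full reaction with vehicle and 100% = no enzyme background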
Conditions: coupled enzyme assay; at 10 µM, active compounds read high

Pantothenate synthetase (Mycobacterium tuberculosis (strain ATCC 25618 / H37Rv)), sequence (P9WIL5 whole entry, looked up): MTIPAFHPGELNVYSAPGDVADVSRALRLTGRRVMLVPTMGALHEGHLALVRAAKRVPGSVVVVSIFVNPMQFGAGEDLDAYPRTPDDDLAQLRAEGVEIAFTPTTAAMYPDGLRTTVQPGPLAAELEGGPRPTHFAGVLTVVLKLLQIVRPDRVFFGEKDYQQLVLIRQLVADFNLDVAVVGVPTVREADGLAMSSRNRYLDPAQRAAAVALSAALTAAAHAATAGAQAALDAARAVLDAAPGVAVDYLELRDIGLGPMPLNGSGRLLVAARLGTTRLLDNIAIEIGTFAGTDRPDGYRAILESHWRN

Compared with `CCOc1ccc(OCc2ccc(C(=O)Nc3cccc(C)n3)o2)cc1`, `CCOc1ccc(NC(=O)c2ccccc2O)cc1` is lower in inhibition: 7% for the first, 0% for the second.

First: C/C=C/CSc1nc2c(c(=O)[nH]c(=O)n2C)n1Cc1ccc(C)cc1
Second: CCOC(=O)c1sc2nc(SCC(=O)NCc3ccco3)n(Cc3ccccc3)c(=O)c2c1C
The inhibition of the first is higher: 4% for the first, 0% for the second.

Compared with `COc1ccccc1N1C(=O)CCC1(C#N)c1ccccc1` (configuration not stated), `CCOC(=O)N1CCC(N2C(=O)c3ccccc3C2Nc2ccccc2C)CC1` (configuration not stated) is higher in inhibition: 0% for the first, 4% for the second.

Going from `O=C(O)c1cc(/C=N\O)ccc1OCc1ccccc1` to `Cc1ccccc1NS(=O)(=O)c1ccc(NC(=O)c2ccco2)cc1`, the inhibition falls from 3% to 0%.

`O=C(c1ccc(CNS(=O)(=O)c2cccc(C(F)(F)F)c2)cc1)N1CCOCC1` and `Cc1ccc(S(=O)(=O)N(CC(=O)N2CCC(C(N)=O)CC2)c2cccc(C(F)(F)F)c2)cc1` are the same in inhibition: 0% for the first, 0% for the second.

Compared with `Nc1scc(-c2ccncc2)c1Cl`, `COc1ccc(-c2noc(COc3ccc(Cl)c(C)c3)n2)cc1` is lower in inhibition: 7% for the first, 0% for the second.

First: CCOC(=O)C1CCN(C(=O)CSc2n[nH]c(=O)[nH]c2=O)CC1
Second: CCOc1ccc(OCC)c(NC(=O)C2CCN(S(=O)(=O)c3cnc[nH]3)CC2)c1
The inhibition of the first is lower: 0% for the first, 4% for the second.

`COc1ccc(NC(=O)CN(c2ccc(C(C)C)cc2)S(=O)(=O)c2c(C)noc2C)cc1OC` and `Cc1cc(C)nc(SCc2nnc(SCC(=O)Nc3ncc(C)s3)n2Cc2ccco2)n1` are the same in inhibition: 0% for the first, 0% for the second.

Going from `COc1ccc(-n2c(COc3ccccc3)nnc2SCc2ccc(C#N)cc2)cc1` to `Cc1cc(C)c2cc3c(ccn3C3OC[C@H](O)[C@H](O)[C@H]3O)cc2n1` (some centres not stated), the inhibition rises from 0% to 4%.

First: CC(C)Cc1nc(N2CCN(C(=O)c3ccco3)CC2)c(C#N)c2c1CCC2
Second: Cc1ccccc1-c1nc(CS(=O)(=O)CC(=O)N(C)C2CCCCC2)c(C)o1
The inhibition of the first is higher: 5% for the first, 0% for the second.

Going from `CCOC(=O)C(C(=O)OCC)C(C)C#CCN1CCCCC1` (configuration not stated) to `CCCCCCC1/C(=N/O)CCC1C(=O)OC` (configuration not stated), the inhibition falls from 4% to 0%.
